Sm TGR inh: S. mansoni TGR enzyme inhibition; Q962Y6; purified TGR, DTNB reduction, TNB absorbance 405 nm; Potency, µM (series often up to 114 µM), without a hit: top-dose activity change, negative = inhibition, actives largely listed as inhibitors; 360,000 compounds, 3% hits; also: potency is read from the fitted curve at half-maximal effect; % is scaled to controls: 0 for no effect and ±100 for the full control effect; nearly all actives have a fitted effect of over 60% in size
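First, TGR (20 nM dispensed) and NADPH were mixed with compound. Second, a 15 min room-temperature incubation followed. Third, further NADPH and then DTNB were added to start the reaction. Finally, TNB absorbance was monitored kinetically.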
NS1 function inh: inhibitors of influenza NS1 protein function. 270,000 compounds, 0.4% hits. AID 2326. Potency, µM (highest dose often 46.1 µM), for inactives: at the highest dose activity, positive = more growth; calls by dose curve; also: potency is read from the fitted curve at half-maximal effect; actives are rising curves; nearly all actives have a fitted effect of over 50% in size
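In this qHTS, NS1 from influenza A is expressed in budding yeast, where it slows growth. Cells are switched from glucose to 2% galactose medium (pH 6.0, -URA), treated with compound, and growth recovery is read at OD600.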
Pf growth 48h: P. falciparum growth inhibition at 48 hours (one generation); Potency, µM (top dose mostly 28.7 µM), for the others: top-dose activity change, negative = inhibition, hits mostly inhibitors; 310,000 compounds, 5.9% hits; P. falciparum luciferase growth in erythrocytes, 48 h; also: potency is read from the fitted curve at half-maximal effect; % is scaled to controls: 0 for no effect and ±100 for the full control effect
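In quantitative HTS format, infected erythrocytes bearing luciferase-reporter parasites were treated for a single generation at 37 C. Luminescence after adding detection reagent served as the growth measure.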
Shiga toxin inh: blocks Shiga toxin action in Vero cells; Vero cells, Shiga toxin protein synthesis inhibition reporter; inhibition, % at 38.7 µM; 290,000 compounds, 9.2% hits; in the data active = inhibition mostly above about 28%, no sharp cut-off; inactive = mostly below about 43%; also: 0% is about no effect
Cycloheximide cs: counter-screen hit for Shiga toxin inhibitors, cycloheximide; cell reporter, cycloheximide protein synthesis inhibition counterscreen; max response, %; 300,000 compounds, 12% hits; AID 2314; in the data active = max response mostly above about 13%, no sharp cut-off; inactive = mostly below about 14%; also: read at 38.3 µM for the half of the compounds with a filed dose; 0% is about no effect
Pf growth 96h: P. falciparum growth inhibition at 96 hours; 320,000 compounds, 6.9% hits; Potency, µM (titrated, usually from 28.7 µM), without a hit: at the top dose activity change, negative = inhibition, hits mostly inhibitors; P. falciparum luciferase reporter growth, 96 h; also: potency is read from the fitted curve at half-maximal effect; % is scaled to controls: 0 for no effect and ±100 for the full control effect
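Compounds incubated with erythrocytes infected by luciferase-expressing P. falciparum (2% hematocrit, 0.05% parasitemia final) for 96 hours, 37 C in 5% CO2. Growth inhibition scored as decreased luciferase luminescence.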
* hit, by the source's call; i = inactive; ? = inconclusive; · = no result shown. A selection: hits, their analogues and other compounds. The true share with any hit is near 21%. Unless noted, calls follow the shape of the dose curve; as a rule, active = well fitted curve in the direction sought with a large enough effect; inconclusive = small, poorly fitted or top-dose-only effect, or another doubt; inactive = no such curve, though single readings can be large; an effect the other way counts as inactive or inconclusive.

SMILES | Sm TGR inh | NS1 function inh | Pf growth 48h | Shiga toxin inh | Cycloheximide cs | Pf growth 96h
Nc1c2c(nc3ccc(Br)cc13)N(C1CCCCC1)CC2 | -19% | · | ? | -4 | 6 | 10µM*
CNC(=O)CSc1nc(SC)ns1 | 0% | · | -11% | -5 | -2 | -24%
COc1ccc(OC)c(NC(=O)c2ccccc2NC(=O)c2ccco2)c1 | -1% | -10% | 3.3µM* | 1 | -4 | -6%
Cc1cc(C)nc(SCCn2c(N3CCC(C)CC3)nc3c2c(=O)n(C)c(=O)n3C)n1 | 0% | -1% | 42% | 25 | -4 | 2.3µM*
O=C(CSc1nc2ccccc2c(=O)n1-c1ccccc1)N/N=C/C=C/c1ccccc1[N+](=O)[O-] | 1% | · | 9.3µM* | 0 | 15 | ?
NC1=NC(=Nc2ccc(Br)cc2)c2ccccc21 | 0% | -19% | -1% | 62* | 26* | -8%
O=c1c2cc(N3CCOCC3)ccc2[nH]c(=S)n1CCN1CCCC1 | -3% | 15% | ? | 1 | -3 | ?
Cc1csc(=N)n1-c1ccc(Cl)cc1 | 2% | -55% | 134% | 176* | 59* | 45%
Cc1ccc(N(CC(=O)NCCSCc2ccco2)S(=O)(=O)c2ccc(C)cc2)cc1 | 1% | -57% | ? | -12 | -1 | 6.6µM*
O=C(CSc1nnc(C2COc3ccccc3O2)o1)NC1CCCCC1 (configuration not stated) | 5% | -21% | 5% | 39 | 20* | 1%
CCn1c2ccccc2c2cc(CN3CCN(C(=O)c4ccco4)CC3)ccc21 | 1% | 15% | ? | -12 | 5 | 8.3µM*
CCOC(=O)Cc1csc(NC(=O)c2cccs2)n1 | -25% | -50% | 30% | 30 | 24* | ·
O=C(CSc1nc2ccccc2o1)Nc1ccccc1 | -1% | -56% | 175% | 30 | 8.5* | ?
CCOc1ccc(NC(=O)CN(C)C(=O)c2ccccc2OCc2cccc(C)c2)cc1OCC | 6% | · | ? | · | · | ?
O=c1c2ccccc2[nH]c(=S)n1-c1ccc2c(c1)OCO2 | 0% | 10% | 12µM* | -20 | -4 | 10%
NC(=S)N/N=C/c1cccc(/C=N/NC(N)=S)c1 | -6% | 0% | 63% | 13 | -2 | 0%
Cc1ccc(SC(=O)COc2ccccc2C)cc1 | 11µM* | -7% | · | -11 | -3 | 18%
COc1ccccc1NC(=O)Nc1nc(CC(=O)Nc2ccc(OC)c(OC)c2)cs1 | 1% | · | ? | · | · | 5.2µM*
Cc1cc2cc(CCNC(=O)c3ccc(C)c([N+](=O)[O-])c3)c(=O)[nH]c2cc1C | -4% | 26% | -29% | -10 | -3 | ?
O=C(Nc1ccc(S(=O)(=O)Nc2ncccn2)cc1)C1=COCCO1 | -26% | · | 15% | · | · | 1%
COc1ccc(C(NC(=O)CN2C(=O)NC3(CCc4ccccc43)C2=O)c2ccc(OC)cc2)cc1 (configuration not stated) | -2% | · | 10µM* | · | · | ?
CC(=Nc1ccc(C)c(C)c1)C1=C(O)CCC1=O | 4% | -2% | · | 140* | 61* | 13%
CCOC(=O)c1cccc(NS(=O)(=O)c2cc(-c3cnc(C4CC4)o3)ccc2C)c1 | 4% | · | · | · | · | ·
COc1ccc2c(c1)[nH]c1c(=O)n(Cc3ccco3)cnc12 | -13% | 4% | 26% | 39 | 13* | 42%
O=C(NCc1ccc2c(c1)OCO2)c1cccc(Cl)c1 | 0% | -2% | 29% | -2 | 7 | ·
SMILES | Sm TGR inh | NS1 function inh | Pf growth 48h | Shiga toxin inh | Cycloheximide cs | Pf growth 96h
O=C(NN=C1CCN(Cc2ccccc2)CC1)c1ccccc1O | -13% | · | 12% | 35* | 22* | 0%
O=C(CCc1c[nH]c2ccccc12)NCc1cccc(Cl)c1 | -8% | -3% | -11% | 2 | -4 | -18%
O=[N+]([O-])c1cccc(CSc2ncnc3ccccc23)c1 | -3% | · | -3% | 25 | 10 | ?
Cc1cccc(Cn2c(SCc3ccc(C(=O)NCc4cccs4)cc3)nc3cccnc32)c1 | -4% | · | · | · | · | ·
COC(=O)C1C(O)=C(C=Nc2ccc3ccccc3c2)C(=O)CC1(C)C (configuration not stated) | 8% | -22% | 0% | 17 | 15* | -6%
COc1ccc(Nc2nn(-c3ccc(OC(F)(F)F)cc3)nc2C(C)=O)cc1 | -1% | · | · | · | · | ·
CN(CC(=O)Nc1cccc(F)c1)C(=O)c1ccccc1CCc1ccccc1 | 4% | · | 6.6µM* | · | · | ?
COc1ccccc1CNC(=O)C(=O)Nc1nccs1 | 45µM* | -1% | 1% | 50 | -2 | 25%
S=C(NCc1ccc(Cl)cc1)NCc1ccccn1 | · | -2% | -4% | -18 | -2 | i
COc1ccc(C2/C=C\CN(CC3CCCCC3)C(Cc3ccccc3)C(=O)N2Cc2ccc(F)cc2)cc1 (configuration not stated) | · | · | · | 15 | 6 | ·
O=C(CN(C(=O)c1csnn1)c1ccc(F)c(Cl)c1)NCc1ccc2c(c1)OCO2 | 9% | 9% | 12% | 26 | -2 | 5%
CC(NC(=O)CN1C(=O)NC2(CCCC2)C1=O)c1ccc2ccccc2c1 (configuration not stated) | 1% | · | -18% | · | · | 0%
COc1ccc(CN2CC(=O)N3[C@H]4c5ccccc5OC[C@@H]4[C@H](c4ccccc4)[C@]3(C)C2=O)cc1 | -1% | · | 9.3µM* | · | · | ?
C=CCNC(=O)CCc1nnc(C2(c3ccc(Cl)cc3)CCC2)o1 | · | -2% | ? | 85* | 55* | -27%
CCOc1ccc(CNC(=S)N/N=C\c2ccc([N+](=O)[O-])cc2)cc1 | 4% | 4% | 13µM* | 9 | 12* | ?
COc1ccc(NC(=O)/C(C#N)=C/c2cc(C)n(-c3ccc(N4CCOCC4)c([N+](=O)[O-])c3)c2C)cc1 | 4% | 0% | ? | -20 | -3 | ?
CCOC(=O)N1CCN(C(=O)Cn2nc(-c3ccc(Cl)cc3)ccc2=O)CC1 | 12% | 3% | 49% | -17 | 7 | -10%
O=C(N/N=C/c1ccc(F)cc1)c1cc(-c2ccccn2)nc2ccccc12 | 1% | · | -26% | · | · | 8%
COc1cccc(-c2c(-c3cc(OC)cc(OC)c3)n(C)c3ccc(-c4cccc5[nH]ccc45)cc23)c1 | -16% | · | 1.9µM* | · | · | ?
CCOc1ccccc1C(=O)NCC(=O)NCCCSc1ccccc1 | -2% | -3% | -7% | 16 | 10 | -1%
CN(C)c1ccc(C(CNC(=O)COc2ccc(Cl)cc2)N2CCOCC2)cc1 (configuration not stated) | 3% | · | · | · | · | ·
